# According to PubChem BioAssay AID686978 (National Center for Advancing Translational Sciences (NCATS), 2013):
# In all, about 420,000 compounds went through this assay and about 64,000 (15%) were called active. Roughly 27% stayed inconclusive and do not appear here. Calls follow the shape of the dose curve; as a rule, active = well fitted inhibition curve with a large enough effect; inconclusive = small, poorly fitted or top-dose-only effect; inactive = flat fitted curve, though single readings scatter. These entries were drawn from the full list.
# Test: qHTS for Inhibitors of human tyrosyl-DNA phosphodiesterase 1 (TDP1): qHTS in cells in absence of CPT; also: nearly all actives have a fitted effect of over 55% in size
# Settings: DT40 Tdp1-/- hTDP1 cells, no CPT, ATP luminescence, 48 h; activity change, negative = growth inhibition: at 46.2 µM (top of the series)
# Procedure, shortened: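 Readout: luminescence from CellTiter-Glo after 30 min in the dark at RT. Cells: DT40 Tdp1-/- with stable hTDP1, 400/well. Exposure: compounds alone, ≥48 hr, 37 °C.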
# % is scaled to controls: 0 for no effect and ±100 for the full control effect; potency is read from the fitted curve at half-maximal effect.
SMILES,"activity change, negative = growth inhibition",Potency
CCOC(=O)c1cc2n(c1N)-c1ccccc1C2=O,-18.9% (inactive),–
O=C(CN1CCCSc2ccccc21)N1CCN(S(=O)(=O)c2cccc(F)c2)CC1,–,7.31 µM (active)
COc1ccc(-c2c(C)c3ccc(O)c(CN4CCN(C)CC4)c3oc2=O)cc1OC,0.717% (inactive),–
Nn1cnnc1N/N=C/c1cc([N+](=O)[O-])c(Cl)cc1Cl,2.17% (inactive),–
Cc1cc(C)n2c(NCc3ccccc3)c(CC(C)C)nc2n1,–,23.1 µM (active)
COc1ccc(C(=O)O)cc1S(=O)(=O)NCc1cccnc1,14% (inactive),–
Cc1ccc(NC(=O)CNCc2ccccn2)cc1S(=O)(=O)N(C)C,-3.4% (inactive),–
CCn1c(CC(=O)Nc2ccccc2C)nnc1SCC(=O)NC1=NCCS1,-27% (inactive),–
O=C(NC(=O)N1CCSCC1)c1c(Cl)cccc1Cl,-12% (inactive),–
CN(C)C(CNC(=O)c1ccc(S(=O)(=O)NCc2ccco2)cc1)c1ccccc1 (centres undefined),-3.83% (inactive),–
CCCCNC(=O)c1cc(-c2ccc(Cl)c(Cl)c2)on1,-18.6% (inactive),–
COc1ccccc1Oc1nc(-c2cccnc2)nc2ccccc12,–,20.6 µM (active)
NC(c1csc(NC(=O)Nc2cccc(C(F)(F)F)c2)n1)C1CCCCC1 (centres undefined),–,20.6 µM (active)
COC(=O)C1CCCCN1C(=O)c1ccc(OC2CCN(C(C)=O)CC2)c(OC)c1 (centres undefined),-10.1% (inactive),–
CC(NC(=O)c1cc(Sc2ccc(F)cc2F)nc2ccccc12)c1ccccc1 (centres undefined),–,23.1 µM (active)
CC1(C)CC(=O)C(C=NCc2cccnc2)=C(O)C1,-7.35% (inactive),–
Cc1cc(=O)oc2c3c(cc(OCC(=O)NCCC(=O)N[C@@H](C)C(=O)O)c12)OC(C)(C)CC3,-2.86% (inactive),–
COc1ccc(OC)c(NC(=O)CN2CCN(C(=O)c3ccco3)CC2)c1,-22.3% (inactive),–
CCOC(=O)CNC(=O)c1cc2c(=O)n3cccc(C)c3nc2s1,-11.8% (inactive),–
CC(=O)Nc1cccc(-c2cnc3ccccc3n2)c1,-14.1% (inactive),–
Cc1cc(C)c2c(Cn3ccnc3)cc(=O)oc2c1,-22.5% (inactive),–
S=C(Nc1ccc(Cl)cc1Cl)N1CCCC1,13.4% (inactive),–
CCOc1ccc(N(CC)S(=O)(=O)N2CCCC(C(=O)Nc3ccc(C(C)=O)cc3)C2)cc1 (centres undefined),–,23.1 µM (active)
Cc1ccc(NN=Nc2nc3c([nH]2)c(=O)n(C)c(=O)n3C)cc1,-24.2% (inactive),–

SMILES,"activity change, negative = growth inhibition",Potency
Cc1ccc(S(=O)(=O)N(Cc2cc3ccccc3[nH]c2=O)CC2CCCO2)cc1 (centres undefined),-12.1% (inactive),–
COc1cccc(-c2cnc3c(NC(C)=O)cc(-c4cc(F)ccc4OC)cn23)c1,–,23.1 µM (active)
O=C(CSc1nc2cc3c(cc2c(=O)n1CCC1=CCCCC1)OCO3)NCc1ccco1,2.72% (inactive),–
O=C1CCCC2=C1C(c1cccs1)n1nc(SCc3ccccc3)nc1N2 (centres undefined),–,14.6 µM (active)
CN(C)c1nnnn1-c1ccc(Cl)cc1,-1.87% (inactive),–
COc1ccc(NC(=O)N2CCCC(c3nc(-c4ccc(F)cc4)no3)C2)cc1 (centres undefined),-18.8% (inactive),–
Cc1nnc(SC(C(=O)Nc2cc(Cl)cc(Cl)c2)c2ccccc2)[nH]c1=O (centres undefined),3.42% (inactive),–
CCN(CC)C(=O)[C@H]1C[C@H](CC(=O)NCC23CC4CC(CC(C4)C2)C3)C(=O)N2CCc3c([nH]c4cc(CCC(=O)N(C)C)ccc34)[C@]12C,–,18.4 µM (active)
CCN(c1ccc2c(c1)OCO2)S(=O)(=O)c1cc(Br)cc2c1N(C(=O)C1CC1)CC2,–,25.9 µM (active)
NC(=O)C1CCN(C(=O)c2ccc(C(F)(F)F)cc2)CC1,10% (inactive),–
Cc1cccc(N2C(=O)c3cccnc3C2=O)c1,-2.8% (inactive),–
CN1C(=O)/C(=C\c2ccc(-c3ccccc3)o2)SC1=S,-28.6% (inactive),–
CC(=O)NC(CC(=O)Nc1nccs1)c1ccccc1 (centres undefined),-1.06% (inactive),–
Cc1noc(C)c1C(=O)OCC(=O)N1CCN(S(=O)(=O)c2ccc3ccccc3c2)CC1,-11.1% (inactive),–
COc1cc(C(c2c(NC(=O)c3ccco3)sc(C)c2C)N2CCOCC2)cc(OC)c1OC (centres undefined),–,29.1 µM (active)
CCCCc1nn2c(=O)cc(COC(=O)c3ccc(NC(=O)c4ccccc4C)cc3)nc2s1,–,14.6 µM (active)
COc1cc(OC)c(NC(=O)C2CCCN2C(=O)OCc2ccccc2)cc1Cl (centres undefined),11.7% (inactive),–
CCCNC(=O)c1ccccc1NC(=O)CSCc1ccc(OC)cc1,-8.44% (inactive),–
C=Cc1ccc(Cn2c(C(=O)OC)cc3sc(C)cc32)cc1,-27.6% (inactive),–
CCOC(=O)c1cc2occc2n1CC(=O)N1CCN(C(=O)c2ccco2)CC1,-21.7% (inactive),–
COc1ccc(Nc2ncc3c(n2)CCN(C(=O)OC(C)(C)C)C3)cc1,–,20.6 µM (active)
O=c1ccn(Cc2ccccc2Cl)cc1,-7.73% (inactive),–
COc1ccc(N(CC(=O)NCC2CCCO2)C(=O)CCC(=O)Nc2nccs2)c(OC)c1 (centres undefined),-20.4% (inactive),–
CCCc1nnc(NC(=O)CCC(=O)NC2CC2)s1,6.31% (inactive),–

SMILES,"activity change, negative = growth inhibition",Potency
COc1ccc(C(C)NC(=S)NC2CCCCC2)cc1OC (centres undefined),-0.972% (inactive),–
COC(=O)c1cc(NC(=O)c2cccnc2)ccc1N1CCOCC1,0.201% (inactive),–
Brc1ccccc1/C=N/Nc1nc2ccccc2o1,-21.9% (inactive),–
CCCCNC(=O)C1(c2ccc(OC)cc2)CCOCC1,5.04% (inactive),–
CC(C)CNC(=O)C(=O)NCc1ccccc1,0.828% (inactive),–
COc1ccc(CN2CCCC(CNC(=O)c3ccc(F)cc3)C2)cc1OC (centres undefined),-13.6% (inactive),–
O=C(Nc1ccon1)c1cccc(Cl)c1,3.62% (inactive),–
CCOC(=O)CNC(=O)CSc1ncccc1-c1nc2ccccc2[nH]1,-6.06% (inactive),–
CCC(=O)Nc1ccc(C(=O)Nc2ccc3c(c2)C(=O)N(CC2CCCO2)C3=O)cc1 (centres undefined),-10.2% (inactive),–
Cc1ccccc1-c1nc(C#N)c(NCc2ccco2)o1,-18.2% (inactive),–
COc1cccc(-c2nc3n(n2)C(c2ccccc2Cl)C(C(N)=O)=C(C)N3)c1 (centres undefined),-28.2% (inactive),–
COC(=O)C1(O)CC(C(C)C)=NN1C(=O)c1ccc(Cl)cc1 (centres undefined),-9.27% (inactive),–
COc1ccc(NC(=O)CSc2nc(C)cs2)cc1,-29.3% (inactive),–
CCn1cc(C(=O)N2CCN(Cc3ccc4c(c3)OCO4)CC2)c2cc(OC)c(OC)cc2c1=O,-20.4% (inactive),–
CC(=O)Nn1cc2c(=O)n(C)c(=O)n(C)c2c1,-1.04% (inactive),–
CN1c2ccc(Cl)cc2-c2nc(SCC(=O)Nc3cc(F)ccc3F)ncc2S1(=O)=O,–,23.1 µM (active)
OC(CNCC1CCCO1)Cn1c2ccc(Br)cc2c2cc(Br)ccc21 (centres undefined),–,18.4 µM (active)
COc1cc(=O)n2c(c1C(=O)N(C)Cc1nonc1C)CCN(C(=O)c1ccc(C)cc1C)CC2,-1.72% (inactive),–
COC(=O)c1ccc(COc2ccc(/C=C/C(=O)c3ccc(OC)c(CSCC(=O)O)c3)cc2OC)cc1,-10.6% (inactive),–
COc1cc(/C=C/c2ccc(/C=C/c3cc(OC)c(OC)c(OC)c3)cc2)cc(OC)c1OC,-25.1% (inactive),–
COc1ccc(C(=O)CCC(=O)Nc2cccnc2)c(OC)c1,-29.8% (inactive),–
O=C(Nc1ccccc1)c1ccc2nsnc2c1,-22.4% (inactive),–
COc1ccc(CC(=O)Nc2cc(S(=O)(=O)N3CCCCC3)ccc2N2CCN(C)CC2)cc1,-22% (inactive),–
CC(=O)N1c2ccc(S(=O)(=O)N3CCC(C(=O)N4CCN(c5ccccc5)CC4)CC3)cc2CC1C (centres undefined),–,20.6 µM (active)

SMILES,"activity change, negative = growth inhibition",Potency
O=C(Cc1ccc(S(=O)(=O)N2CCOCC2)s1)N1CCN(c2ccc(C(F)(F)F)cc2[N+](=O)[O-])CC1,–,9.2 µM (active)
Cc1ccc(CNC(=O)CSc2c3c(nc4cc(Cl)ccc24)CCCC3)cc1,–,14.6 µM (active)
CC1=CCC2C(=O)N(c3cccc(C(=O)NC(C)c4ccccc4)c3)C(=O)C2C1 (centres undefined),7.3% (inactive),–
COc1ccccc1OCCC(=O)OCC(=O)NC(=O)NC(C)(C)C,-3.43% (inactive),–
C=CCn1c(C)cc(C(=O)CN2C(=O)c3ccccc3C2=O)c1C,-25.9% (inactive),–
C[C@@H]1CN([C@@H](C)CO)C(=O)c2cc(Br)cnc2O[C@@H]1CN(C)C(=O)C1CCCCC1,-14.5% (inactive),–
c1ccc(NCc2cccc3ccccc23)nc1,2.55% (inactive),–
Cc1noc(C)c1CSc1nnc2ccc3ccccc3n12,-5.21% (inactive),–
Cc1ccccc1CNC(=O)CSc1nnc(C)c2c(C)n(-c3ccccc3)nc12,-24.4% (inactive),–
CC(=O)N1CSCC1C(=O)O (centres undefined),2.18% (inactive),–
CCN(C(=O)CSc1nnc(-c2ccncc2)o1)c1ccccc1,-1.26% (inactive),–
CCN(C(=O)COC(=O)CCC(=O)c1cccs1)C1CCCCC1,-9.9% (inactive),–
Cc1snc(SCc2c(F)cccc2Cl)c1C#N,-25.5% (inactive),–
O=C(O)c1cccc(S(=O)(=O)Nc2ccc(O)cc2Sc2nc3ccccc3s2)c1,-9.84% (inactive),–
Cc1ccc(S(=O)(=O)CC(=O)NC(C)c2ccccc2)cc1 (centres undefined),2.72% (inactive),–
O=C(Nc1nnc(-c2ccc(F)cc2)s1)c1c(F)cccc1Cl,-13% (inactive),–
CNC(=O)/C(C#N)=C/c1c(F)cccc1Cl,–,9.2 µM (active)
COC(=O)C1=C(C(=O)OC)[C@@H]2N(Cc3ccccc3)c3ccccc3[C@@]23C[C@@H](C(=O)OC)N(S(=O)(=O)c2ccc(C(F)(F)F)cc2)C3=N1,-22.1% (inactive),–
Cc1nc(C(F)(F)F)ccc1C(=O)N1CCC1(C)C(=O)NS(=O)(=O)c1ccccc1 (centres undefined),-4.76% (inactive),–
COCCNC(=O)Cn1cc2c(n1)CCCCC2,-0.37% (inactive),–
Oc1ccc2ccccc2c1C=Nc1ccccc1,-14.9% (inactive),–
COCC(=O)N1CCC2(CCCN(c3ccccc3)C2)CC1,-15.7% (inactive),–
